Sampled rows, rich in hits. Any-hit rate of the full collection: about 2.1%.
PME-1 Maybr inh: PME-1 (human) inhibition, Maybridge primary screen; recombinant PME-1, FP-Rh probe fluorescence polarization; Q9Y570; 16,000 compounds, 0.5% hits; inhibition, % at 9 µM; in the data active = inhibition above about 30%
OPRK1 antag MB: blocks the human kappa opioid receptor, Maybridge compounds; P41145; OPRK1 cells, antagonist mode, fluorescence readout; inhibition, % at 9 µM; 16,000 compounds, 0.4% hits; AID 652031; in the data active = inhibition above about 50%
TLR4 MyD88 blk: TLR4-MyD88 interaction inhibition; Cell-based TLR4-MyD88 binding inhibition assay; 16,000 compounds, 0.06% hits; O00206; inhibition, % at 10 µM; in the data active = inhibition above about 45%
Nox1 inh: inhibitors of human NADPH oxidase 1 (Nox1). inhibition, % at 6.7 µM. 16,000 compounds, 0.81% hits. AID 1792. Q9Y5S8. HT29 cells, luminol chemiluminescence ROS
luminol inh ctr: quenches luminol chemiluminescence in Nox1 counter-screen | inhibition, % at 6.7 µM | HRP/luminol/H2O2 chemiluminescence counterscreen | 16,000 compounds, 0.4% hits; note: reference of the scale not given here
Active calls of the source: *. Cut-off read from the data, not from the text of the source, unless noted: active = inhibition above about 75%; inactive = the rest.

SMILES	PME-1 Maybr inh	OPRK1 antag MB	TLR4 MyD88 blk	Nox1 inh	luminol inh ctr
COc1cc([N+](=O)[O-])c(OC)cc1SCC(=O)NNC(=S)Nc1ccc(F)cc1	9	16	2	21	83*
O=c1c(Cl)c2oc3ccccc3nc-2c2ccccc12	9	26	6	90*	7
CN(C)/C=C/C=C/C(=O)c1cccs1	0	4	0	-52	2
CCOC(=O)c1nc(CS(=O)(=O)c2ccc(Cl)cc2)no1	-6	-1	-4	-52	3
CC(C)(C)C(=O)NNC(=O)c1cc(C(C)(C)C)nn1Cc1ccccc1	2	-19	-3	-31	2
CC1CN(c2ccccc2OC(=O)Nc2ccc(OC(F)(F)F)cc2)CC(C)O1 (stereo not drawn)	-12	17	0	101*	15
CN(C)c1cc(NNS(=O)(=O)c2cccc(C(F)(F)F)c2)nc(N(C)C)c1C#N	6	11	-10	66	80*
O=C(CSCCS(=O)(=O)c1ccccc1)N/N=C/c1ccsc1	-2	9	0	-42	0
COCCCNC(=S)NNC(=S)Nc1ccccc1	4	2	-4	91*	4
FC(F)(F)c1ccc2c(c1)Nc1ccccc1S2	4	-6	5	102*	10
CN(C)c1ccc(/C=C(\C#N)c2ccc([N+](=O)[O-])cc2)cc1[N+](=O)[O-]	-1	12	3	-14	17
Nn1c(-c2ccc(Cl)cc2)n[nH]c1=S	5	0	-3	20	99*
O=[N+]([O-])c1cc(C(F)(F)F)ccc1Oc1ccc2nonc2c1	1	3	0	29	0
Cc1cc(Br)c(NC(N)=S)c(Br)c1	2	8	5	17	-1
CC(=O)c1ccc(OCCCOc2ccc(C(C)=O)cc2)cc1	-4	2	5	-38	2
O=C(Nc1ccc([N+](=O)[O-])cc1)Nc1csc(-c2cccnc2)n1	-73	52*	9	-5	-3
S=c1[nH]nc(Cc2ccsc2)n1Cc1ccccc1	3	-6	1	21	93*
Cc1cc(/C=N\NC(N)=S)c2c(C)ccc(C(C)C)cc1-2	6	2	7	-2	7
COC(=O)c1ccccc1C(=O)c1cc(C)c(O)c(C)c1	4	16	-13	-1	-11
O=C(CSCCS(=O)(=O)c1ccc(Cl)cc1)N1CCOCC1	3	11	8	-25	-5
Cn1c(CC2Sc3ccccc3NC2=O)nnc1SCC(=O)Nc1cccc(C(F)(F)F)c1 (stereo not drawn)	6	15	8	17	93*
COc1ccc(/C=N/NC(=S)NC2CC(C)CC(C)(C)C2)cc1OCc1ccccc1 (stereo not drawn)	-1	-15	-16	15	-3
COC(=O)c1ccc(S(=O)(=O)Nc2ccc(N3CCOCC3)cc2)n1C	1	4	-3	91*	40
CCOC(=O)/C(C#N)=C\c1ccc(-n2c(C)ccc2C)cc1	-9	4	4	-42	5
Cc1nn(C)c(C)c1Nc1n[nH]c(N)n1	-5	2	9	77*	22
SMILES	PME-1 Maybr inh	OPRK1 antag MB	TLR4 MyD88 blk	Nox1 inh	luminol inh ctr
CC(=O)C(C)(C)OC(=O)NCCc1ccc(Cl)cc1	0	-1	-1	-19	1
S=c1[nH]nc(-c2ccc(Cl)cc2Cl)n1-c1cccnc1	-4	-5	14	-76	3
O=C1c2ccccc2C(=O)N1/N=C/c1ccc([N+](=O)[O-])s1	1	9	-14	-34	1
Cc1cc2c(NC(=O)c3ccccc3C(=O)O)cccc2nn1	-2	6	7	-14	2
CC(=O)c1sc2nc(-c3cccs3)cc(C(F)(F)F)c2c1N	5	89*	22	17	-2
OC1(C(F)(F)F)CC(c2ccc3c(c2)Nc2ccccc2S3)=NN1 (stereo not drawn)	9	7	3	-44	4
CNC(=O)n1nc(C)c(Cc2csc3ccc(Cl)cc23)c1C	48*	-5	6	-12	0
CSC(=CC(=O)c1ccncc1)SC	3	2	-11	-18	-5
COc1ccc2c(c1)CCCN2Cc1c[nH]c2ccccc12	17	3	10	101*	-12
O=C(NNc1ccc(-c2csnn2)cc1)c1ccc(Cl)cc1	6	15	-3	56	75*
COC(=O)c1ccccc1NC(=S)Nc1ccc(Cl)cn1	6	6	5	18	98*
Cn1c(-c2ccccn2)n[nH]c1=S	1	-15	3	-21	96*
